Growth data for 13 compounds are collected here from PubChem BioAssay (NCI).

Among the test systems are HCT-15 colon; HT29 colon; SNB-75 CNS; SNB-19 CNS; U251 CNS; PC-3 prostate; SK-MEL-5 melanoma; UACC-62 melanoma; LOX IMVI melanoma; SK-MEL-28 melanoma.
Experiment in all cases: NCI-60 one-dose screen, 48 h (100 = growth as untreated, 0 = no growth, -100 = all killed)
Details in all cases: 10 µM unless noted

The panel holds about 83,000 compounds, 20% with a hit somewhere; the sample as a whole holds those more often.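 How to read the values: 0–100, growth inhibition (40 = 60% inhibited); 0, no net growth; -100 to 0, cell death (-40 = 40% of starting cells died; -100 = all dead).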 A number with no mark means an inactive call. Active and inactive are the calls of the source. The calls were made as follows: active = growth percent below 10; inactive = the rest.

Consider `COC(=O)[C@@H](C)C[C@H](Cc1ccccc1)NC(=O)c1nc([C@@H](C[C@H](C(C)C)N(C)C(=O)[C@@H](NC(=O)[C@H]2C[C@H](O)CCN2C)C(C)C)OC(C)=O)sc1C(C)C`, for which the growth was 2.8% (active) in the test with HCT-15 colon; -15.3% (active) with HT29 colon; -9.05% (active) with SNB-75 CNS; 16.5% with SNB-19 CNS; 7.85% (active) in the test with U251 CNS; 21.5% in the test with PC-3 prostate. The growth is -24% (active) in the test on SK-MEL-5 melanoma, 31.3% with UACC-62 melanoma, 8.19% (active) with LOX IMVI melanoma and 44.8% in the test on SK-MEL-28 melanoma.
Regarding `CC1(C)N=C(N)N=C(N)N1c1ccc(CCCCc2ccc(Cl)c(S(=O)(=O)F)c2)c(Cl)c1`, the growth with HCT-15 colon was 37.3%; in the test on HT29 colon, 16.3%; with SNB-75 CNS, 35.1%; in the test with SNB-19 CNS it was 31.6%; in the test on U251 CNS, 28.8%; in the test on PC-3 prostate, 15.1%. Moreover, the growth was 10.6% in the test with SK-MEL-5 melanoma, 16.2% in the test on UACC-62 melanoma, 13.6% in the test with LOX IMVI melanoma and 58.2% with SK-MEL-28 melanoma.
Consider `COC(=O)[C@H](Cc1c[nH]c2ccccc12)NC(=O)[C@@H](OC)[C@@H]1Cc2cc3cc(OC4CC(OC5CC(O)C(O)C(C)O5)C(O)C(C)O4)c(C)c(O)c3c(O)c2C(=O)[C@H]1OC1CC(OC2CC(OC3CC(C)(O)C(O)C(C)O3)C(O)C(C)O2)C(O)C(C)O1` (stereo not given in full), for which the growth with HCT-15 colon was 15.9%; with HT29 colon, 4.98% (active); in the test on SNB-75 CNS it was -88.5% (active); in the test on SNB-19 CNS it was 7.09% (active); in the test on U251 CNS, 6.13% (active); with PC-3 prostate, -10.4% (active). Further, the growth was -72.1% (active) with SK-MEL-5 melanoma, -52.7% (active) with UACC-62 melanoma, -3.17% (active) in the test with LOX IMVI melanoma and -27.9% (active) with SK-MEL-28 melanoma.
Consider `CC1=C2[C@@H](CC1)[C@]1(C)O[C@@](C(C)C)(C[C@H]1O)[C@H]2OC(=O)C1CC1c1ccccc1` (stereo not given in full), for which the growth was 89.8% in the test with HCT-15 colon; 103% in the test with HT29 colon; 88% in the test with SNB-75 CNS; 102% in the test with SNB-19 CNS; 84.3% in the test on U251 CNS; 56.9% with PC-3 prostate. For the same compound, the growth with SK-MEL-5 melanoma was 85.4%; in the test with UACC-62 melanoma it was 75.6%; in the test on LOX IMVI melanoma, 93.3%; in the test on SK-MEL-28 melanoma it was 105%.
Turning to `CC1=C(CNO)C2=C(C)C3(CC3)[C@@](C)(O)C(=O)C2=C1`, the growth in the test on HCT-15 colon was 12.1%; with HT29 colon it was 41.4%; in the test on SNB-75 CNS it was -58.8% (active); in the test with SNB-19 CNS, 4.3% (active); with U251 CNS, -13.6% (active); in the test with PC-3 prostate, 5.59% (active). Also, the growth in the test with SK-MEL-5 melanoma is -67.4% (active); with UACC-62 melanoma it was 28.7%; in the test with LOX IMVI melanoma, 52.8%; in the test on SK-MEL-28 melanoma, 50.2%.
On to `COC(=O)[C@@H](C)C[C@H](Cc1ccccc1)NC(=O)c1csc([C@@H](C[C@H](C(C)C)N(C)C(=O)C2(NC(=O)[C@H]3CCCCN3C)CCC2)OC(C)=O)n1`, for which the growth in the test with HCT-15 colon is 17.1%; in the test with HT29 colon it was 5.81% (active); in the test on SNB-75 CNS, 28.5%; in the test with SNB-19 CNS, 73.2%; with U251 CNS, 6.93% (active); with PC-3 prostate it was 19.4%. Besides, the growth with SK-MEL-5 melanoma was -43.7% (active); in the test on UACC-62 melanoma, 40%; in the test with LOX IMVI melanoma, 12.7%; with SK-MEL-28 melanoma it was 57%.
As to `CN(C)C1C(=O)C(C(N)=O)=C(O)C2(O)C(=O)C3=C(O)c4c(O)cccc4C(C)(O)C3CC12.[Cl][Sb]([Cl])[Cl]` (stereo not given), the growth with HCT-15 colon was 26.7%; in the test with HT29 colon it was 38.5%; with SNB-75 CNS, 40.5%; with SNB-19 CNS it was 36.6%; in the test with U251 CNS, 10.8%; in the test on PC-3 prostate, 15.9%. For the same compound, the growth in the test on SK-MEL-5 melanoma was 15.6%; in the test with UACC-62 melanoma, 26.4%; with LOX IMVI melanoma it was 25.8%; in the test on SK-MEL-28 melanoma it was 47%.
Consider `CCCCCC1(CCBr)C(=O)NC(=O)NC1=O`, for which the growth is 97.7% with HCT-15 colon; 107% in the test on HT29 colon; 99.2% with SNB-75 CNS; 111% in the test on SNB-19 CNS; 93.4% in the test on U251 CNS; 100% in the test on PC-3 prostate. Further, the growth in the test on SK-MEL-5 melanoma was 109%; in the test on UACC-62 melanoma it was 108%; with LOX IMVI melanoma, 104%; in the test with SK-MEL-28 melanoma, 118%.
Regarding `Cc1cc(C)c(CBr)c(C)c1`, the growth with HCT-15 colon was 108%; with HT29 colon, 100%; with SNB-75 CNS, 106%; in the test on SNB-19 CNS it was 110%; with U251 CNS, 95.3%; with PC-3 prostate, 94%. Further, the growth was 97.7% with SK-MEL-5 melanoma, 102% with UACC-62 melanoma, 101% in the test on LOX IMVI melanoma and 106% with SK-MEL-28 melanoma.
Take `O=[N+]([O-])/C=C\c1ccc(Cl)c(Cl)c1`: the growth in the test on HCT-15 colon is 26.1%; in the test on HT29 colon it was -40.4% (active); in the test with SNB-75 CNS, 42%; in the test with SNB-19 CNS, 61.5%; in the test on U251 CNS, 19.3%; with PC-3 prostate, 70.1%. In addition, the growth in the test on SK-MEL-5 melanoma was 56.3%; in the test with UACC-62 melanoma it was 58.9%; in the test with LOX IMVI melanoma, -30.7% (active); with SK-MEL-28 melanoma, 89.7%.
Regarding `Clc1ccc(CSC(Cn2ccnc2)c2ccc(Cl)cc2Cl)cc1` (stereo not given), the growth in the test with HCT-15 colon was 29%; in the test with HT29 colon, 30.5%; with SNB-75 CNS, 57.9%; in the test with SNB-19 CNS it was 47.3%; in the test on U251 CNS, 27.8%; in the test with PC-3 prostate it was 15%. Further, the growth in the test with SK-MEL-5 melanoma is -9.89% (active); in the test with UACC-62 melanoma, 29.5%; in the test on LOX IMVI melanoma, 18%; in the test on SK-MEL-28 melanoma it was 62.3%.
Consider `Nc1ccc(-c2nc3cc(F)ccc3[se]2)cc1F`, for which the growth with HCT-15 colon was 52.8%; in the test on HT29 colon it was 61%; with SNB-75 CNS it was 76.6%; with SNB-19 CNS, 95.3%; in the test on U251 CNS it was 87.2%; in the test with PC-3 prostate, 74.3%. The growth with SK-MEL-5 melanoma was 82.1%; in the test with UACC-62 melanoma, 71.9%; in the test with LOX IMVI melanoma it was 88.2%; in the test with SK-MEL-28 melanoma, 115%.
As for `C/C(=C\c1cc(C(F)(F)F)nn1CCNC(=O)OC(C)(C)C)[C@@H]1C[C@@H]2O[C@]2(C)CCC[C@H](C)[C@H](O)[C@@H](C)C(=O)C(C)(C)[C@@H](O)CC(=O)O1`, the growth is 39.5% with HCT-15 colon; 23.6% in the test with HT29 colon; 37.2% in the test with SNB-75 CNS; 65.4% with SNB-19 CNS; 61.4% with U251 CNS; 32% in the test with PC-3 prostate. Besides, the growth is 38.8% in the test on SK-MEL-5 melanoma, 40.7% with UACC-62 melanoma, 55.9% in the test with LOX IMVI melanoma and 79.2% in the test on SK-MEL-28 melanoma.
